Data as given in PubChem BioAssay (NCI).
The panel holds about 79,000 compounds, 15% with a hit somewhere; the sample as a whole holds those more often. A number with no mark means an inactive call. Activity calls are given as the source filed them. Rule as the data show it: active = growth inhibition above about 70%; inactive = the rest.

Experiments:
[1] = NCI Yeast Anticancer Drug Screen. Data for the rad50 strain (AID 155);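 also: 0% = growth of vehicle-only cultures of the same strain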; details: S. cerevisiae rad50 strain growth inhibition, active compounds read high
Procedure, shortened: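 Vehicle-treated cultures provide the reference for the growth inhibition reported for compound-exposed, repair-deficient yeast.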

[2] = NCI Yeast Anticancer Drug Screen. Data for the mec2-1 strain (AID 157); details: S. cerevisiae mec2-1 strain, active compounds read high
Procedure, shortened: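 Mutant yeast (mec2-1) grown with compound; growth inhibition relative to vehicle control reported.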

[3] = NCI Yeast Anticancer Drug Screen. Data for the sgs1 mgt1 strain (AID 161);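 also: 0% = growth of cultures given vehicle only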; details: S. cerevisiae sgs1 mgt1 strain, active compounds read high
Procedure, shortened: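 Percent growth inhibition was derived by comparing compound-exposed mutant yeast with vehicle-exposed cultures. The strain carries alterations in DNA damage repair.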

[4] = NCI Yeast Anticancer Drug Screen. Data for the cln2 rad14 strain (AID 165);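 also: 0% = growth equal to vehicle treated cultures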; details: S. cerevisiae cln2 rad14 strain, active compounds read high
Procedure, shortened: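 Readout is yeast growth inhibition versus vehicle-treated controls, using a strain with cln2 and rad14 alterations exposed to compound.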

[5] = NCI Yeast Anticancer Drug Screen. Data for the bub3 strain (AID 167); details: S. cerevisiae bub3 mutant strain, active compounds read high
Procedure, shortened: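 Mutant yeast screening strain plus compound; vehicle-treated cultures serve as the 0% inhibition reference.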

[6] = NCI Yeast Anticancer Drug Screen. Data for the mlh1 rad18 strain (AID 175); details: S. cerevisiae mlh1 rad18 strain growth inhibition, active compounds read high
Procedure, shortened: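 Genetically defined yeast (DNA repair-deficient) exposed to compounds; growth inhibition determined relative to vehicle.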

[7] = at 5.0 µM (retest, dose inferred, filed as 0.5)
[8] = at 50.0 µM (retest, dose inferred, filed as 5.0)

Structure (SMILES)	growth inhibition [1, 7] [%]	growth inhibition [1, 8]	growth inhibition ([1]; at 50.0 µM)	growth inhibition [2, 7] [%]	growth inhibition [2, 8]	growth inhibition ([2]; at 50.0 µM)	growth inhibition [3, 7] [%]	growth inhibition [3, 8]	growth inhibition ([3]; at 50.0 µM)	growth inhibition [4, 7] [%]	growth inhibition [4, 8]	growth inhibition ([4]; at 50.0 µM)	growth inhibition [5, 7] [%]	growth inhibition [5, 8]	growth inhibition ([5]; at 50.0 µM)	growth inhibition [6, 7] [%]	growth inhibition [6, 8]	growth inhibition ([6]; at 50.0 µM)
CC(=O)Nc1ccc(O)c(=O)cc1	18	96% (active)	90.6% (active)	42	97% (active)	87.5% (active)	27	96% (active)	96.1% (active)	16	93% (active)	20.9%	23	93% (active)	53.9%	19	97% (active)	97.2% (active)
Nc1ccccc1Sc1ccccc1	36	58%	83.2% (active)	26	61%	77.3% (active)	46	66%	62.5%	29	47%	83.2% (active)	37	73% (active)	64.5%	35	78% (active)	71% (active)
O=C(Nc1cccc(Cl)c1)Oc1c(Br)cc(Br)cc1Br	18	98% (active)	99% (active)	22	99% (active)	98.7% (active)	34	98% (active)	99% (active)	-4	98% (active)	94.5% (active)	-7	99% (active)	97.1% (active)	24	99% (active)	99.4% (active)
CCNc1cc2c3c(c1)CCCN3CCC2	15	40%	-15.7%	13	27%	-20.7%	14	18%	-1.15%	20	24%	-46.1%	15	30%	-17%	17	51%	-10.7%
CCc1cccc(C)c1NC(=O)C1=C(C)NC(C)=C(C(=O)Nc2c(C)cccc2CC)C1c1ccc2c(c1)OCO2	32	32%	91.2% (active)	27	27%	89.3% (active)	33	33%	89.6% (active)	20	20%	84.2% (active)	26	26%	90% (active)	37	37%	87.2% (active)
